# Experimental data published in PubChem BioAssay AID588346 (National Center for Advancing Translational Sciences (NCATS), 2011).
# Records with an inconclusive call do not appear. A number with no mark means an inactive call. The call rests on the fitted dose curve; in most records, active means well fitted curve in the direction sought with a large enough effect; inconclusive means small, poorly fitted or top-dose-only effect, or another doubt; inactive means no such curve, though single readings can be large or run the other way.
# Test: qHTS Assay for Inhibitors of Histone Lysine Methyltransferase G9a: Hit Confirmation in b-rIgG Counterscreen
# Conditions: AlphaScreen b-rIgG bead counterscreen, signal interference; series mostly up to 55.7 µM; activity change, negative = inhibition: at the top concentration
# Description: Methylated lysines, on the N-terminal tails of histone proteins serve as epigenetic markers to recruit factors that can then modify local chromatin structure to lead to functional consequences. G9a and other members of the SUV39 family of the SET domain-containing superfamily of histone lysine methyltransferases (HMT) have been identified to specifically methylate Lys9 of histone H3 (H3K9). G9a catalyzes the mono- and di-methylation of H3K9 in mammalian euchromatic regions, where the resulting H3K9me2 is indicative of transcriptional repression. […] The inhibition of G9a will result in transcriptional activation and work synergistically with DNA methyltransferase and histone deacetylase inhibitors, to kill cancer cells. This qHTS assay for identification of G9a inhibitors is a chemiluminescence based AlphaScreen (PerkinElmer). Methylation of biotinylated-histone peptide is measured through specific antibody-based detection, in conjunction with streptavidin-coated donor and anti-IgG antibody-coated acceptor beads. The method is particularly well suited for detection of inhibitors acting by the desired histone peptide competitive mechanism and is applicable to testing other HMTs. Although AlphaScreen has significant advantages with its utility in a variety of epigenetic target assays, the primary screening data provided in this deposition should be used with caution due to the prevalence of screening artifacts. Because an AlphaScreen counterscreen is highly recommended to be run against any putative actives to eliminate non specific artifacts, this assay was used as a counterscreen. Quinn et al. A chemiluminescence-based method for identification of histone lysine methyltransferase inhibitors. Mol Biosyst 6(5): 782-8. 2010. PMID: 20567762 [2] Baell,Holloway. New substructure filters for removal of pan assay interference compounds (PAINS) from screening libraries and for their exclusion in bioassays. J Med Chem. 53(7):2719-40. 2010. PMID: 20131845 NIH Chemical Genomics Center [NCGC] NIH Molecular Libraries Probe Production Network [MLPCN] MLPCN Grant: MH084681-02 Assay Submitter (PI): Structural Genomic Consortium - Toronto, Peter Brown
# Biotinylated rabbit-IgG (b-rIgG) (Santa Cruz Biotechnology, Inc., Santa Cruz, CA) was added to 1,536-well plates in a 3 uL dispense. Compounds were added in a 23 nL pin-transfer step, and plates were incubated at room temperature for 15 min. Streptavidin-coated donor and anti-rIgG acceptor AlphaScreen beads were added (1 uL) for final concentrations of 20 ug/mL each bead and 1 nM b-rIgG, and plates read on the Envision after a 15 min incubation at room temperature in the dark.
row,SMILES,"activity change, negative = inhibition"
1,CN1CSC(=S)N(C)C1,17%
2,Oc1ccc2c3c1O[C@H]1[C@@H](O)CC[C@@]4(O)C(C2)N(CC2CCC2)CCC314 (some centres not stated),-11.1%
3,COc1ccc(OC)c(N2C(=O)NC(=O)/C(=C\c3ccc([N+](=O)[O-])s3)C2=O)c1,0.425%
4,NCCc1c[nH]c2ccc(O)cc12,-25.5%
5,CCCN(CCC)CCc1c[nH]c2ccc(C(N)=O)cc12,62.1% [at 114 µM]
6,C/C(O)=C(\C#N)C(=O)Nc1cc(Br)ccc1Br,23.4%
7,O=C1NC(=O)N(CCc2ccc(F)cc2)C(=O)/C1=C/C=C/c1ccccc1,-5.53%
